Test results published in PubChem BioAssay (EPA / NIEHS).
Several values for one entry are separate records, joined by “and”; a condition that tells them apart may be missing. Equal values may be shown once. Activity calls are given as the source filed them. The calls were made as follows: active = hit-call score of the fitted dose curve at least 0.9, where 1 is the maximum; inactive = score below 0.9.

Assays:
[1] = TAMU_PeakParms_SingleDonor1434_Chronotropy: Texas A&M University (TAMU) 1.5-hr Human Induced Pluripotent Stem Cell (iPSC)-derived Cardiomyocytes Calcium (Ca+2) Flux Assay for Cardiotoxicity: Chronotropy (changes in peak frequency) (AID 2284217); details: actives raise or lower the signal
Method: TAMU_PeakParms is a cell-based, multiplexed-readout assay that uses iPSC-derived cardiomyocytes with measurements taken at 1.5 hours after chemical dosing in a microplate: 384-well plate.TAMU_PeakParms_SingleDonor1434_Chronotopy is a phenotype derived from the peak.freq.avg parameter and uses an EC05 as its POD (5% increase in beat rate, compared to controls). Peak.Freq.Avg measures the average peak frequency, in beats per second, using Fluorescence intensity as a functional reporter from Calcium (Ca+2) flux assay technology. Before modeling, data is preprocessed to remove data points where there is a cessation of beating (where peak.freq.avg equals 0) to ensure the capture of the upwards response that isn't confounded by the drop in beat rate at higher concentrations and to ensure the drop in beat rate is captured before asystole, which is captured elsewhere.Data from the assay component TAMU_PeakParms_SingleDonor1434_Chronotropy was analyzed into 1 assay endpoint. This assay endpoint, TAMU_PeakParms_SingleDonor1434_Chronotropy_Negative, was analyzed with bidirectional fitting relative to DMSO as the negative control and baseline of activity. Using a type of functional reporter, gain or loss-of-signal activity can be used to understand changes in the cardiac function. To generalize the intended target to other relatable targets, this assay endpoint is annotated to the cardiomyocyte function intended target family, where the subfamily is lowered beat rate.
Each test compound from the chemical master plates was transferred into new tissue culture-treated 384-well microplates using acoustic dispensing (Labcyte Echo 550, Beckman Coulter, Indianapolis, IN) in amounts that would result in 5x concentrations (1, 5, 50, 500 uM) in the working plate in a final volume of 50 uL. Chemicals were randomly divided into 16 separate 384-well plates for screening such that the outer-most wells were left empty (308 wells were used on each plate). Fifteen of the plates contained unique test chemicals (n = 65 chemicals, 4 concentrations, one replicate each), positive controls (n = 10 chemicals, one concentration, 3 replicates each), vehicle (0.5% DMSO, n = 12), and media-only (n = 6) wells. Plate 16 contained test chemicals (n = 54 chemicals, 4 concentrations, one replicate each), inter-plate replicates (n = 11 chemicals with replicates, 4 concentrations, one replicate each), and the same design of positive controls and vehicle- and media-only wells as other plates. These plates were stored at -80C until the day of the assay. On assay day, the 5x concentrated chemical working plate was prepared by adding 50 uL cardiomyocyte maintenance medium containing 2.5% v/v DMSO to each well of the microplates. […]

[2] = IUF_NPC1b_proliferation_BrdU_72hr: Leibniz Research Institute for Environmental Medicine (IUF) 72-hour Neural Progenitor Cell Bromodeoxyuridine (BrdU) Proliferation Assay (NPC1b) (AID 2284207)
Procedure, shortened: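 Human fetal cortex-derived (GW 16-19) neural progenitor spheres, 0.25-0.35 mm, one per well in EGF/FGF proliferation medium, exposed to compound for 72 h at 37C, pH 7.2-7.6. BrdU incorporation over the final 16 h read by luminescence ELISA, relative to DMSO.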

[3] = IUF_NPC1a_proliferation_area_72hr: Leibniz Research Institute for Environmental Medicine (IUF) 72-hour Neural Progenitor Cell Proliferation Area Assay (NPC1a) (AID 2284208)
Procedure, shortened: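 Spheres of 0.3 mm are plated singly in growth-factor medium and exposed from day 0. After three days at 37C and 5% CO2, sphere area is measured by phase contrast imaging, with activity referenced to DMSO.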

[4] = IUF_NPC1_viability_72hr: Viability Assessment at 72 hours in the Leibniz Research Institute for Environmental Medicine (IUF) Neural Progenitor Cell Proliferation Assay (NPC1) (AID 2284209)
Procedure, shortened: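 Alamar blue fluorescence (RFU) after 72 h exposure, normalized to DMSO baseline. hNPC spheres from GW 16-19 fetal cortex, single sphere per well in growth-factor medium; no compound renewal.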

[5] = CCTE_Mundy_HCI_Cortical_Synap_Neur_Matur_NeuriteSpotCountPerNeuriteLength: CCTE's Synaptogenesis and Neurite Maturation Assay in rat cortical cells for Neurite Spot Count per Neurite Length, Mundy Lab (AID 2284210)
Method: (§1) CCTE_Mundy_HCI_Cortical_Synap&Neurite_Matur is a multiplexed, cell-based-readout assay that uses rat primary cortical cells with measurements taken at 288.33 hours after chemical dosing in a microplate: 96-well plate.CCTE_Mundy_HCI_Cortical_Synap_Neur_Matur_NeuriteSpotCountPerNeuriteLength is one of eight components of the CCTE_Mundy_HCI_Cortical_Synap&Neurite_Matur assay. It measures synaptogenesis and neurite maturation related to number of neurite-associated synapses (synaptophysin puncta) per unit length of neurite using High Content Imaging of fluorescently labelled markers.[…] Using a type of morphology reporter, loss -of-signal activity can be used to understand developmental effects.
(§2) Cells are plated onto 96 well plates and allowed 2 hr for attachment to the substrate. At days in vitro (DIV) 5, Cytosine Arabinoside (AraC) is added to arrest glial cell growth. Chemicals are dosed and a media change is performed at DIV 7 of differentiation and is continued through DIV 12 when the experiment is terminated. Cells are fixed with […] and Hoechst Dye. Cells are stained using Millipore Mouse anti-MAP2MAB3418 (1:800) and Millipore Rabbit anti-Synaptophysinsc-1750 (1:250) primary antibodies and Alexa Fluor-488 goat anti-mouse and AlexaFluor-546 goat anti-rabbit secondary antibodies to label neuronal cell nuclei, synapses and neurites. A Cellomics ArrayScan VTi HCS Reader is used for automated image acquisition and analysis of neurite outgrowth.

[6] = CCTE_Mundy_HCI_Cortical_NOG_NeuriteLength: CCTE's Neurite Outgrowth Assay in rat cortical cells for Neurite Length, Mundy Lab (AID 2284213);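 as to AC50: neurites imaged about 48 to 50 h after chemical exposure began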
Procedure, shortened: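 First, rat primary cortical cells were plated and, 2 h later, given test chemical as a 1/10 dilution. Finally, βIII-tubulin immunostaining enabled automated imaging of neurite length.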

[7] = CCTE_Mundy_HCI_Cortical_Synap_Neur_Matur_NeuriteSpotCountPerNeuron: CCTE's Synaptogenesis and Neurite Maturation Assay in rat cortical cells for Neurite Spot Count per Neuron Count, Mundy Lab (AID 2284215)
Procedure, shortened: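 Rat cortical primary cultures; AraC DIV 5 to arrest glia; dosing + media change DIV 7; fixed DIV 12. Anti-MAP2/anti-synaptophysin, Hoechst nuclei; HCI puncta count per neuron, positive fitting direction vs DMSO.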

[8] = CCTE_Mundy_HCI_Cortical_Synap_Neur_Matur_BPCount: CCTE's Synaptogenesis and Neurite Maturation Assay in rat cortical cells for Branch Point Count, Mundy Lab (AID 2284211)
Method: as §1, with “plate.CCTE_Mundy_HCI_Cortical_Synap_Neur_Matur_BPCount” for “plate.CCTE_Mundy_HCI_Cortical_Synap_Neur_Matur_NeuriteSpotCountPerNeuriteLength”, “branch points” for “neurite-associated synapses (synaptophysin puncta) per unit length of neurite”
as §2

[9] = CCTE_Mundy_HCI_Cortical_NOG_NeuriteCount: CCTE's Neurite Outgrowth Assay in rat cortical cells for Neurite Count, Mundy Lab (AID 2284212);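 also: cells fixed about two days after chemical exposure began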
Procedure, shortened: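 Rat cortical primary cells; compound added 2 h post-plating, 1/10 dilution of working solution. Anti-betaIII-tubulin/AF488 ICC; ArrayScan neurite count vs DMSO.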

[10] = CCTE_Mundy_HCI_Cortical_Synap_Neur_Matur_NeuriteLength: CCTE's Synaptogenesis and Neurite Maturation Assay in rat cortical cells for Neurite Length, Mundy Lab (AID 2284214)
Method: as §1, with “plate.CCTE_Mundy_HCI_Cortical_Synap_Neur_Matur_NeuriteLength” for “plate.CCTE_Mundy_HCI_Cortical_Synap_Neur_Matur_NeuriteSpotCountPerNeuriteLength”, “neurite” for “number of neurite-associated synapses (synaptophysin puncta) per unit”, “length” for “length of neurite”
as §2

Q: Which outcome [1] does the source give for c1ccc2c(c1)ccc1ccccc12 here?
A: Its outcome is “inactive”.

Q: For CC1=C(/C=C/C(C)=C/C=C/C(C)=C/C(=O)O)C(C)(C)CCC1, which AC50 [2] is on record?
A: Its AC50 is 1.67 µM (active).

Q: And the AC50 [3]?
A: The AC50 was 4.35 µM (active).

Q: And the outcome [4]?
A: The outcome was “inactive”.

Q: And the outcome [5]?
A: Its outcome is “inactive”.

Q: And the AC50 [6]?
A: The AC50 was 6.25 µM (active).

Q: And the outcome [7]?
A: The outcome was “inactive”.

Q: Which AC50 [2] does the source give for CC#C[C@]1(O)CC[C@H]2[C@@H]3CCC4=CC(=O)CCC4=C3[C@@H](c3ccc(N(C)C)cc3)C[C@@]21C here?
A: Its AC50 is 5 µM (active).

Q: And the outcome [3]?
A: The outcome was “inactive”.

Q: And the outcome [4]?
A: The outcome was “inactive”.

Q: And the AC50 [5]?
A: Its AC50 is 25.7 µM (active).

Q: And the AC50 [8]?
A: Its AC50 is 18.4 µM (active) and 27.4 µM (active).

Q: What about the AC50 [9] of the same compound?
A: The AC50 was 62 µM (active) and 24.4 µM (active).

Q: And the AC50 [6]?
A: Its AC50 is 50 µM (active) and 23.6 µM (active).

Q: And the AC50 [10]?
A: Its AC50 is 15.9 µM (active) and 27.7 µM (active).

Q: And the AC50 [7]?
A: The AC50 was 13.3 µM (active) and 25.5 µM (active).

Q: What about the AC50 [1] of the same compound?
A: Its AC50 is 0.216 µM (active).

Q: Which AC50 [1] does the source give for c1ccc2c(c1)Cc1ccccc1-2 here?
A: The AC50 was 50 µM (active).

Q: With CN1CCC[C@H]1c1cccnc1 as the compound, how does the outcome [2] read?
A: Its outcome is “inactive”.

Q: And the outcome [3]?
A: Its outcome is “inactive”.

Q: What about the outcome [4] of the same compound?
A: The outcome was “inactive”.

Q: What about the outcome [5] of the same compound?
A: The outcome was “inactive”.

Q: And the outcome [6]?
A: The outcome was “inactive”.

Q: And the outcome [10]?
A: Its outcome is “inactive”.

Q: And the outcome [7]?
A: The outcome was “inactive”.

Q: For c1ccc2cc3c(ccc4ccccc43)cc2c1, which outcome [1] is on record?
A: The outcome was “inactive”.
